Methyltransferases = Primary Screen for Target Class Profiling of Small Molecule Inhibitors of Methyltransferases; purified enzyme, MTase-Glo SAH luminescence; active compounds read low; calls only at 40 µM; 25,000 tested, 3.9% active; AID 1745853, 2022; call rule not given here
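Each enzyme was reacted with SAM and its substrate, with compounds tested once at 40 uM; SAH formed was read by MTase-Glo luminescence.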
Of the large screens only hits and unclear results are named; the others gave an inactive call; ! = not active in a repeat. This is one part of a sample in which hits are shown more often than they occur.

Fc1cccc2c1NC(c1ccc(Cl)cc1)C1CC=CC21 (stereo unspecified)	none
CC1(C(=O)NCc2ccccc2)Cn2c(cc3ccccc32)C(=O)N1Cc1ccc2c(c1)OCO2 (stereo unspecified)	none
O=C(Cn1c(=O)oc2cc(S(=O)(=O)N3CCCC3)ccc21)NCCc1ccc(Cl)cc1	none
CCOC(=O)c1cc2n(n1)CC(C)(C(=O)NCc1ccccc1)N(c1ccc(OCC)cc1)C2=O (stereo unspecified)	none
CCCn1c(=O)c2ccccc2n2c(=O)n(CC(=O)NCc3ccc(Cl)cc3)nc12	none
CCCN1C(=O)c2c(C(=O)NCc3ccc(OCC)cc3)ncn2CC1(C)C(=O)NCc1ccc(C)cc1 (stereo unspecified)	none
COc1cc(C2Oc3c(OC)cc(CCCO[C@@H]4O[C@H](CO)[C@@H](O)[C@H](O)[C@H]4O)cc3C2CO)ccc1O (stereo partly specified)	Methyltransferases active
Cc1ccc(C)c(N2CCN(C(=O)CCc3nnc4n(CCC(C)C)c(=O)c5ccccc5n34)CC2)c1	none
CN1C(=O)c2cc(C(=O)NC3CCCc4ccccc43)nn2CC1(C)C(=O)NC1CCCCCC1 (stereo unspecified)	none
CC(C)c1ccc(N2C(=O)c3cc4ccccc4n3CC2(C)C(=O)NC2CCCC2)cc1 (stereo unspecified)	none
O=C(NCc1ccccn1)c1ccc2c(=O)nc3c(-c4ccc(F)cc4)n[nH]n3c2c1	none
CCCCN1C(=O)c2ccccc2C(C(=O)NC2CC2)C12CCCCC2 (stereo unspecified)	none
CC1CCN(S(=O)(=O)c2ccc3c(ccn3CC(=O)NC3CCCc4ccccc43)c2)CC1 (stereo unspecified)	none
CC(C)Oc1ccc(CN2C(=O)c3cc4sccc4n3CC2(C)C(=O)NC2CCCCC2)cc1 (stereo unspecified)	none
COc1ccc(OC)c(S(=O)(=O)N2CCc3nc(-c4ccc(Cl)cc4)ncc3C2)c1	none
COc1cc2c(Nc3ccc(NC(=O)c4ccccc4)cc3)ncnc2cc1OCCCN1CCOCC1	none
COc1ccc2cc3n(c2c1)CC(C)(C(=O)NC1CCCCC1)N(CCCc1ccccc1)C3=O (stereo unspecified)	none
CC1(C(=O)NC2CCCC2)Cn2c(cc3ccccc32)C(=O)N1Cc1ccco1 (stereo unspecified)	none
C=C(C)C(=O)OC1C(OC(C)=O)/C(C=O)=C\CC/C(CO)=C/C2OC(=O)C(=C)C21 (stereo unspecified)	none
COc1ccccc1CN1C(=O)c2cc3oc(C)cc3n2CC1(C)C(=O)NC1CCCCC1 (stereo unspecified)	none
COc1ccc(-c2nnn3c2nc(NCc2cccc(OC)c2)c2ccccc23)cc1	none
C=C(C)C(=O)O[C@H]1/C(C=O)=C\CC/C(CO)=C/[C@H]2OC(=O)C(=C)[C@@H]2[C@@H]1OC	none
COc1ccc(CNc2nc3c(S(=O)(=O)c4ccc(C)c(C)c4)nnn3c3ccccc23)cc1	none
CC1CCCC(NC(=O)C2(C)Cn3c(cc4occc43)C(=O)N2Cc2ccccc2F)C1C (stereo unspecified)	none
CN(C)CCOC(C)(c1ccccc1)c1ccc(Cl)cc1 (stereo unspecified)	Methyltransferases active
CC1OC(OC2C(OC(=O)[C@]34CCC(C)(C)C[C@H]3C3=CCC5[C@@]6(C)CC[C@H](OC7OC(C(=O)O)C(O)C(O)C7O)C(C)(C)C6CC[C@@]5(C)[C@]3(C)CC4O)OC(CO)C2O)C(O)C(O)C1OC1OCC(O)C(O)C1O (stereo partly specified)	Methyltransferases active
CCOC(=O)c1cccc(NC(=O)Cn2c(=O)oc3cc(S(=O)(=O)N4CCCC4)ccc32)c1	none
COc1cc2nc(N3CCCC3)nc(NCCCCCN3CCCC3)c2cc1OC	Methyltransferases active!
CCC(C(=O)NCCc1cccs1)n1ccc2cc(S(=O)(=O)N3CCCCC3)ccc21 (stereo unspecified)	none
CC1=CC(=O)C(=C(C)C)CC2C1CCC2(C)O (stereo unspecified)	none
CCC(C)NC(=O)c1ccc2c(=O)n(Cc3ccccc3)c3nn(Cc4ccccc4Cl)c(=O)n3c2c1 (stereo unspecified)	none
O=C(Nc1ccc(F)cc1F)N1Cc2c(sc3c2CCCC3)-n2cccc2C1c1ccc(F)cc1 (stereo unspecified)	none
CC(C)OCCCn1c(=O)c2ccccc2n2c(CCC(=O)NCc3ccccc3Cl)nnc12	none
O=C1NC(=O)C(c2cnc3ccccn23)=C1c1cn2c3c(cc(F)cc13)CN(C(=O)N1CCCCC1)CC2	Methyltransferases active
CC1(C(=O)NCc2ccccc2)Cn2c(ccc2-c2ccco2)C(=O)N1CCc1ccco1 (stereo unspecified)	none
CC1CCCC(NC(=O)C2(C)Cn3c(ccc3-c3ccco3)C(=O)N2CCc2ccccc2)C1C (stereo unspecified)	none
CCC(C)NC(=O)Cn1nc2n(C)c(=O)c3ccc(C(=O)NC4CCCC4)cc3n2c1=O (stereo unspecified)	none
CCN1C(=O)c2ccccc2C1Nc1ccc(OCCN2CCCCC2)cc1 (stereo unspecified)	Methyltransferases active
COC[C@H]1C[C@@H](NC(=O)Nc2cccnc2)[C@H](O)[C@@H]1O	none
C=C1C(=O)OC2/C=C(\C)CC/C=C(\C=O)C(OC)C(OC(=O)C(C)CC)C12 (stereo unspecified)	Methyltransferases active
C=C1C(=O)O[C@@H]2[C@H]3O[C@]3(C)CCC=C(C)CC[C@@H]12	none
Cc1ncc(CCCN(C)C)cc1Nc1ncc2c(n1)-c1ccc(C(F)(F)F)cc1NC(=S)C2	Methyltransferases active
O=C1NC2(CCN(Cc3ccccc3)C2)COc2ccccc21 (stereo unspecified)	none
OC[C@H]1O[C@@H](Oc2cc(O)cc(/C=C/c3ccc(O)cc3)c2)[C@H](O)[C@@H](O)[C@@H]1O	Methyltransferases active!
COc1cc(Cl)c(C)cc1N1C(=O)CSc2c(c3ccccc3n2C)C1C(=O)NCc1ccccc1 (stereo unspecified)	none
O=c1c2ccccc2n2c(SCc3cccc(F)c3)nnc2n1Cc1ccc(F)cc1	none
CC(=O)OC(C)C(C)(O)C(=O)O[C@@H]1CC[C@]2(C)CC(=O)C(=C(C)C)C[C@H]2[C@]1(C)OC(C)=O (stereo partly specified)	none
COc1ccc(/C=C/C(=O)O[C@@H]2[C@@H](O)[C@@H](O)[C@H](O[C@H]3[C@@H]4C=CO[C@@H](O[C@@H]5O[C@H](CO)[C@@H](O)[C@H](O)[C@H]5O)[C@@H]4[C@@]4(CO)O[C@@H]34)O[C@H]2C)cc1	none
CCOC(=O)c1cc2n(n1)CC(C)(C(=O)NCCC(C)C)N(c1ccc(OCC)cc1)C2=O (stereo unspecified)	none
C=C(C(=O)O)[C@@H]1CC[C@H](C)[C@@H]2CC(=O)C(C)=C2C1	Methyltransferases active
CC(N)(Cc1ccc(O)c(O)c1)C(=O)O (stereo unspecified)	Methyltransferases active
CCCn1c(=O)c2ccc(C(=O)NC(C)C)cc2n2c(SCC(=O)Nc3ccc(C)c(F)c3)nnc12	none
CC(=O)Nc1c2n(c3ccc(F)cc13)CC(C)(C(=O)NC1CCCC1)N(Cc1ccccc1F)C2=O (stereo unspecified)	none
Cc1c(-c2ccc3c(c2)OCO3)oc2ccc(C(O)C(C)O)cc12 (stereo unspecified)	none
CC1(C)CC[C@]2(C(=O)O)CC[C@]3(C)C(=CCC4[C@@]5(C)C(=O)C[C@H](O)[C@@](C)(CO)C5CC[C@]43C)[C@@H]2C1 (stereo partly specified)	none
C=CC(C)(O)CC/C=C(\C)COC1O[C@H](CO)[C@@H](O)[C@H](O)[C@H]1O (stereo partly specified)	Methyltransferases active
CC(C)CN1CC(COc2ccc3ccccc3c2)Oc2ccnc(-c3ccc(OCC(=O)O)cc3)c2C1=O (stereo unspecified)	none
CCC(C)NC(=O)c1ccc2c(=O)n(C)c3nn(CC(=O)Nc4ccc(Cl)cc4)c(=O)n3c2c1 (stereo unspecified)	none

Source: PubChem
